# Source: PubChem BioAssay AID504710 (Sanford-Burnham Center for Chemical Genomics, 2011)
# A number with no mark means an inactive call. The source made the active and inactive calls.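 Rule for the calls: active = inhibition reaching about 16% in any single replicate (limit read from the data); inactive = the rest.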
# Target: Hexokinase HKDC1 (Homo sapiens) (UniProt Q2TB90)
# Assay: compounds lowering human HKDC1 activity – biochemical, single concentration, confirmation (AID 504710)
# Details: recombinant HKDC1, G6PDH/diaphorase/resazurin fluorescence; at 20 µM; stronger effect = higher value
# Sequence of Hexokinase HKDC1 (Homo sapiens) (Q2TB90 whole entry, looked up): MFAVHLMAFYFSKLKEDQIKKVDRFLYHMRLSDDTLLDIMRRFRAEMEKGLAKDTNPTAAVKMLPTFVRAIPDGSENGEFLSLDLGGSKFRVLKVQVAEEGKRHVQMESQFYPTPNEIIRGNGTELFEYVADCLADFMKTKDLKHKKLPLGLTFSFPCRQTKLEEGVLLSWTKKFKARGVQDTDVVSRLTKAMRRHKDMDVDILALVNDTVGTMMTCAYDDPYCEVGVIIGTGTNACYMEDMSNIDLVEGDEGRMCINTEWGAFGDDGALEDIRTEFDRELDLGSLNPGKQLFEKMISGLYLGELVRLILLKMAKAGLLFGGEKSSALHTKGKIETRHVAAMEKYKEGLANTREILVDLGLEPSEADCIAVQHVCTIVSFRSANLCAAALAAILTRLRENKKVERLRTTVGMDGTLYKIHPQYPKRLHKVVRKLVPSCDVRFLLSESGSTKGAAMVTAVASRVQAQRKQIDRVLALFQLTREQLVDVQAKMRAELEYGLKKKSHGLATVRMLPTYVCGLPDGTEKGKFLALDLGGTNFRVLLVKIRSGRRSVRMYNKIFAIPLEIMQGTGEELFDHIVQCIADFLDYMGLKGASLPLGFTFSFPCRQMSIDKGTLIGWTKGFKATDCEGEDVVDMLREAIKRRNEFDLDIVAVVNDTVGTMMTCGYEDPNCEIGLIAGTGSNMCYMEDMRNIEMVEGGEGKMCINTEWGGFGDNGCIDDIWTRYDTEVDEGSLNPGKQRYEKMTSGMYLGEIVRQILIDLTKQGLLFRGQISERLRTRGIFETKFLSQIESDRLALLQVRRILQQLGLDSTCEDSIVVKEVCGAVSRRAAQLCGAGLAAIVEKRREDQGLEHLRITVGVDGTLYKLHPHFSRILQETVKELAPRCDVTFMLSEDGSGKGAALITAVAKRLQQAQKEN
row,Compound,inhibition
1,COc1ccc(C(=O)c2coc3c2C(=O)C(=O)c2ccccc2-3)cc1,44.8% (active)
2,O=C(O)c1ccc2ncsc2c1,48.1% (active)
3,Nc1ccc(S(=O)(=O)c2cc(O)c3ccccc3c2O)cc1,68.7% (active)
4,CCN(CC)CCNc1cc(C)nc2c1C(=O)C(=O)C=C2N1CCCCC1,57.9% (active)
5,CC(C)c1nc2oc3c(NCCO)ncnc3c2c2c1COC(C)(C)C2,66.2% (active)
6,CC(=NNC(=S)Nc1cccc(Cl)c1)c1ccccn1,-63.5%
7,O=C(CSc1cccc2cccnc12)N/N=C/c1cccnc1,-46.6%
8,N#Cc1ccc(CSc2nnc(NC(=O)c3ccc4ncsc4c3)s2)cc1,40.7% (active)
9,CCOC(=O)C1=C(Cc2ccc(Cl)cc2)C(=O)c2ccccc2C1=O,39.3% (active)
10,CCC1=NN2C(=N)/C(=C\c3ccc(OCc4cc(=O)n5nc(CC)sc5n4)c(OC)c3)C(=O)N=C2S1,22.8% (active)
11,CC(=O)N1CCN(C2c3cccc4cccc(c34)C2NS(=O)(=O)c2ccccc2)CC1 (configuration not stated),-45.3%
12,COc1ccc2[nH]c3c4c(ccc3c2c1)C(=O)C=CC4=O,32.9% (active)
13,CCc1ccc(C2=NNC(=Nc3cccc(S(=O)(=O)N(C)C)c3)SC2)cc1,-141%
14,COCc1cc(C2C(C(=O)c3ccco3)=C(O)C(=O)N2CCOCCO)ccc1O (configuration not stated),-40.1%
15,COc1cc(N=c2ssnc2Cl)cc(OC)c1OC,-45.9%
16,CC(C)c1nc2oc3c(NCC4CCCO4)ncnc3c2c2c1COC(C)(C)C2 (configuration not stated),62.8% (active)
17,CC(=O)C1=C(c2cccc([N+](=O)[O-])c2)N(C(C)=O)n2c(C)nnc2S1,-387%
18,O=C(NCCc1ccccc1)c1cnn2c(C(F)F)cc(C3CC3)nc12,59.8% (active)
19,O=C(O)c1ccc(NC2=C/C(=N/S(=O)(=O)c3ccccc3)c3ccccc3C2=O)cc1,76% (active)

row,Compound,inhibition
1,Cc1cc(C)n2nc(SCc3nnc(SCc4ccccc4Cl)s3)nc2n1,43% (active)
2,CCCc1nc2c(c(=O)c3ccccc3n2C)c(=O)n1-c1ccc(F)cc1,58.5% (active)
3,CCOC(=O)c1c(C)[nH]c(C2=NNC(=Nc3ccccc3)SC2)c1C,-141%
4,O=C(CSc1n[nH]c(-c2cccnc2)n1)Nc1ccc([N+](=O)[O-])cc1Br,56.4% (active)
5,CC(=O)N(C1=C(Cl)C(=O)c2ccccc2C1=O)C1CCCCC1,78.2% (active)
6,Cc1ccc(C2=NNC(=Nc3ccc(F)cc3)SC2)cc1,-80%
7,COC(=O)c1ccc(CCc2cc(O)c(Br)cc2O)cc1,54.2% (active)
8,O=C(c1ccccc1)c1n[nH]c(-c2ccccc2)cc1=O,16.3% (active)
9,O=C1C=C(N2CCCCC2)c2ccccc2C1=O,86.1% (active)
10,CCCCC(=O)NC(c1ccc(N(CC)CC)cc1)c1ccc2cccnc2c1O (configuration not stated),-59.3%
11,O=C1C(Cl)=C(Oc2ccccc2)C(=O)c2ccccc21,77.7% (active)
12,CCOc1ccccc1Nc1nnc(SCc2nnc(-c3cc(OC)c(OC)c(OC)c3)o2)s1,44.7% (active)
13,COP(=O)(OC)c1ccc(NCc2cc(O)ccc2O)cc1,53.1% (active)
14,COC1=C(OC)C(=O)C(Sc2ccc3ccccc3c2)=CC1=O,71.3% (active)
15,O=c1[nH]c2ccccc2n2c(-c3ccccc3)nnc12,58.5% (active)
16,CCOc1ccc(/C=C2/SC(=S)N(CCC(=O)Nc3ccc(C(=O)O)cc3)C2=O)cc1,-41.5%
17,S=C(NCc1ccccn1)NN=Cc1ccccn1,-45.4%
18,CC1(C)C(=O)Nc2ccccc2N1C(=O)COC(=O)c1cc(Cl)cc(Cl)c1,-50.1%
